In PubChem BioAssay (NCI):
This is part of a sample that, as a whole, favours compounds with a hit. Of some 79,000 tested, about 15% had one in any assay. Values without a mark were called inactive. Activity calls are given as the source filed them. Cut-off read from the data, not from the text of the source: active = growth inhibition above about 70%; inactive = the rest.

Experiments:
[1] = NCI Yeast Anticancer Drug Screen. Data for the rad50 strain (AID 155);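 note: 0% = growth of vehicle-only cultures of the same strain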; details: S. cerevisiae rad50 strain growth inhibition; at 50.0 µM; stronger effect = higher value
Method in brief: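 Genetically altered yeast (DNA repair pathway); compound treatment; growth inhibition vs vehicle ctrl.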

[2] = NCI Yeast Anticancer Drug Screen. Data for the mec2-1 strain (AID 157); details: S. cerevisiae mec2-1 strain, at 50.0 µM, stronger effect = higher value
Method in brief: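 Cells of the genetically defined mec2-1 yeast strain are incubated with test compound. Inhibition of growth is calculated against vehicle-treated controls.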

[3] = NCI Yeast Anticancer Drug Screen. Data for the sgs1 mgt1 strain (AID 161);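 note: 0% = growth of cultures given vehicle only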; details: S. cerevisiae sgs1 mgt1 strain, at 50.0 µM, stronger effect = higher value
Method in brief: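 Inhibition of yeast growth, normalised to vehicle-treated controls, is reported for a strain bearing genetic alterations in DNA damage repair.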

[4] = NCI Yeast Anticancer Drug Screen. Data for the cln2 rad14 strain (AID 165);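 note: 0% = growth equal to vehicle treated cultures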; details: S. cerevisiae cln2 rad14 strain, at 50.0 µM, stronger effect = higher value
Method in brief: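 The screen exposed genetically defined yeast (cln2 rad14) to test compounds and scored growth inhibition relative to vehicle-treated controls.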

[5] = NCI Yeast Anticancer Drug Screen. Data for the bub3 strain (AID 167); details: S. cerevisiae bub3 mutant strain, at 50.0 µM, stronger effect = higher value
Method in brief: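 Yeast carrying a defined mutation is treated with each compound, and growth is compared with that of vehicle-exposed cells to give inhibition.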

[6] = NCI Yeast Anticancer Drug Screen. Data for the mlh1 rad18 strain (AID 175); details: S. cerevisiae mlh1 rad18 strain growth inhibition; at 50.0 µM; stronger effect = higher value
Method in brief: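 Compound-treated yeast growth, normalised to vehicle controls. Strain bears defined DNA repair mutations.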

CCOC(=O)/C=C/c1nc(C(=O)OCC)c(C)c(=O)[nH]1
growth inhibition [1]: -0.55%
growth inhibition [2]: 8.3%
growth inhibition [3]: 22%
growth inhibition [4]: 7%
growth inhibition [5]: 1.25%
growth inhibition [6]: -24.1%

CCC(=O)OC1=CC(=O)c2ccccc2C1=O
growth inhibition [1]: 11.6%
growth inhibition [2]: 12.4%
growth inhibition [3]: 4.7%
growth inhibition [4]: 8.6%
growth inhibition [5]: -15.5%
growth inhibition [6]: 12.6%

Oc1ccccc1-c1cc(-c2ccccc2)nc(NCCCCNc2nc(-c3ccccc3)cc(-c3ccccc3O)n2)n1
growth inhibition [1]: -5.05%
growth inhibition [2]: -3.95%
growth inhibition [3]: -14.7%
growth inhibition [4]: -21.8%
growth inhibition [5]: -1.75%
growth inhibition [6]: -2.65%

CC1(C)CC(=O)C(CC(C(=O)C(=O)Nc2cc(C(F)(F)F)ccc2Cl)C(=O)c2ccco2)C(=O)C1 (configuration not stated)
growth inhibition [1]: -1.55%
growth inhibition [2]: 30.1%
growth inhibition [3]: 18.9%
growth inhibition [4]: -22.4%
growth inhibition [5]: 13%
growth inhibition [6]: 19.1%

OC1(c2ccc(-c3ccccc3)cc2)c2ccccc2-c2ccccc2C1(O)c1ccc(-c2ccccc2)cc1 (configuration not stated)
growth inhibition [1]: 6.45%
growth inhibition [2]: -5.95%
growth inhibition [3]: -2.2%
growth inhibition [4]: 2%
growth inhibition [5]: 6.3%
growth inhibition [6]: 7.05%

O=[N+]([O-])c1ccc2nc(/C=C(\O)c3ccccc3)c(/C=C(\O)c3ccc(Cl)cc3)nc2c1
growth inhibition [1]: -10.1%
growth inhibition [2]: -28.2%
growth inhibition [3]: -52.5%
growth inhibition [4]: -66.3%
growth inhibition [5]: -62.1%
growth inhibition [6]: -31.2%

C=C(C)COc1ccc(/C=C/C(=O)OCC)cc1
growth inhibition [1]: 9.8%
growth inhibition [2]: -4%
growth inhibition [3]: 4.5%
growth inhibition [4]: 1.2%
growth inhibition [5]: -6.25%
growth inhibition [6]: -12.4%

COC1C(=O)c2ccccc2N1C(C)=O (configuration not stated)
growth inhibition [1]: 7.85%
growth inhibition [2]: -2.25%
growth inhibition [3]: -7.6%
growth inhibition [4]: -18.2%
growth inhibition [5]: -6.85%
growth inhibition [6]: 1.15%

O=C1C(=O)c2ccccc2C(O)=C1CN(CCO)CCO
growth inhibition [1]: 10.8%
growth inhibition [2]: 19.8%
growth inhibition [3]: 24.2%
growth inhibition [4]: -8.25%
growth inhibition [5]: 23.4%
growth inhibition [6]: 26.2%

Nc1c(Br)c(Cl)c(Br)c2c1-c1ccc(Cl)cc1C2
growth inhibition [1]: -13.1%
growth inhibition [2]: -4.8%
growth inhibition [3]: -1.4%
growth inhibition [4]: -19.9%
growth inhibition [5]: 7.15%
growth inhibition [6]: 5.05%

CCCCC(=O)NCCNC(=O)CCCC
growth inhibition [1]: -0.5%
growth inhibition [2]: 7%
growth inhibition [3]: -1.8%
growth inhibition [4]: -18.6%
growth inhibition [5]: 14.2%
growth inhibition [6]: 9.55%

Cc1cc(C)c(C(=O)CCC(=O)O)c(C)c1
growth inhibition [1]: 11.8%
growth inhibition [2]: 7.8%
growth inhibition [3]: 16.6%
growth inhibition [4]: 17.9%
growth inhibition [5]: -4.7%
growth inhibition [6]: 16.6%

CN(C)CCC1(C#N)CCCCC1
growth inhibition [1]: 5.3%
growth inhibition [2]: 23.3%
growth inhibition [3]: 10.4%
growth inhibition [4]: -19.3%
growth inhibition [5]: 12.4%
growth inhibition [6]: 1.65%

COC(=O)C1C2C=CC(CC2)C1C(=O)OC (configuration not stated)
growth inhibition [1]: 1.9%
growth inhibition [2]: 5.65%
growth inhibition [3]: -0.3%
growth inhibition [4]: -22.1%
growth inhibition [5]: -10.8%
growth inhibition [6]: 7.95%

CN1C(=O)C(C)(O)Sc2ccccc21 (configuration not stated)
growth inhibition [1]: -1.2%
growth inhibition [2]: -19.4%
growth inhibition [3]: -36.2%
growth inhibition [4]: -17.9%
growth inhibition [5]: -9.2%
growth inhibition [6]: 0.1%

CN1C(c2ccncc2)=NCC12CCCCC2
growth inhibition [1]: 17.2%
growth inhibition [2]: 7.35%
growth inhibition [3]: 3.6%
growth inhibition [4]: 1.05%
growth inhibition [5]: 13.2%
growth inhibition [6]: -1.5%

Nc1nnnn1NC(=O)NCCCl
growth inhibition [1]: -43.7%
growth inhibition [2]: -38.7%
growth inhibition [3]: -35.9%
growth inhibition [4]: -18.4%
growth inhibition [5]: -27.4%
growth inhibition [6]: -26.5%

C=Cc1ccc(-c2ccccc2)cc1
growth inhibition [1]: 7.1%
growth inhibition [2]: -14.7%
growth inhibition [3]: -25.5%
growth inhibition [4]: -43.2%
growth inhibition [5]: -5.8%
growth inhibition [6]: -0.65%

O=C1c2ccccc2Cc2ccccc21
growth inhibition [1]: 3.5%
growth inhibition [2]: 7.75%
growth inhibition [3]: -1.7%
growth inhibition [4]: -19.4%
growth inhibition [5]: 16.4%
growth inhibition [6]: 7.55%

COc1cc2c(cc1O)C1Cc3cc(O)c(OC)cc3C(C2)N1C (configuration not stated)
growth inhibition [1]: -29.8%
growth inhibition [2]: -12.7%
growth inhibition [3]: -30.2%
growth inhibition [4]: 3.1%
growth inhibition [5]: -25.6%
growth inhibition [6]: -22.1%

O=C1c2cc(Cl)ccc2-c2c(Cl)cccc21
growth inhibition [1]: 22.9%
growth inhibition [2]: -4.95%
growth inhibition [3]: -10.9%
growth inhibition [4]: 2.05%
growth inhibition [5]: 4.05%
growth inhibition [6]: -14.9%

OCC1CCN(CCOCc2ccccc2)C1 (configuration not stated)
growth inhibition [1]: 9.25%
growth inhibition [2]: -0.4%
growth inhibition [3]: -2.3%
growth inhibition [4]: -32.5%
growth inhibition [5]: -7.05%
growth inhibition [6]: 7.6%

CN(C)S(=O)(=O)C(c1ccccc1)C(O)(c1ccccc1)c1ccc(Cl)cc1 (configuration not stated)
growth inhibition [1]: 72.1% (active)
growth inhibition [2]: 45.5%
growth inhibition [3]: 54.1%
growth inhibition [4]: 22.9%
growth inhibition [5]: 16.8%
growth inhibition [6]: 57%

Oc1ccc(-c2cc(-c3cc(-c4ccc(O)cc4)no3)on2)cc1
growth inhibition [1]: -1.95%
growth inhibition [2]: -3.5%
growth inhibition [3]: -10.8%
growth inhibition [4]: -11.7%
growth inhibition [5]: -32.3%
growth inhibition [6]: -7.1%

Cc1cc(O)c(C(c2ccccn2)c2c(O)cc(C)[nH]c2=O)c(=O)[nH]1
growth inhibition [1]: -4.85%
growth inhibition [2]: 6.15%
growth inhibition [3]: -7.9%
growth inhibition [4]: -2.55%
growth inhibition [5]: -0.25%
growth inhibition [6]: 5%

CC(C)NC(=O)C1C2CCC(CC2)C1C(=O)NC(C)C (configuration not stated)
growth inhibition [1]: 0.95%
growth inhibition [2]: 34.6%
growth inhibition [3]: -4%
growth inhibition [4]: -3.3%
growth inhibition [5]: 17.7%
growth inhibition [6]: 0.35%

O=C(O)c1ccc2c(c1)C(=O)c1c(c(O)c3ccccc3c1O)C2=O
growth inhibition [1]: 9.25%
growth inhibition [2]: 6.25%
growth inhibition [3]: 9.6%
growth inhibition [4]: -11.7%
growth inhibition [5]: 12.3%
growth inhibition [6]: -8.55%

CCCCNC(=O)C(c1ccccc1)c1ccccc1
growth inhibition [1]: 22.1%
growth inhibition [2]: 14.9%
growth inhibition [3]: 10.8%
growth inhibition [4]: -12.3%
growth inhibition [5]: 14.3%
growth inhibition [6]: 4.2%

CCOC(=O)c1ccc(NCc2nc3c([nH]2)c(=O)n(C)c(=O)n3C)cc1
growth inhibition [1]: -0.95%
growth inhibition [2]: -1.45%
growth inhibition [3]: -1.35%
growth inhibition [4]: -54.1%
growth inhibition [5]: -14.2%
growth inhibition [6]: 1.65%

CC(C)(C)OC(=O)N[C@H]1CCN(C2CCCCC2)C1=O
growth inhibition [1]: -34.9%
growth inhibition [2]: -10.1%
growth inhibition [3]: -22.1%
growth inhibition [4]: 7.75%
growth inhibition [5]: -6.4%
growth inhibition [6]: -62.5%

COCCC(N)C(=O)O (configuration not stated)
growth inhibition [1]: 6%
growth inhibition [2]: -13.3%
growth inhibition [3]: -15%
growth inhibition [4]: -22.8%
growth inhibition [5]: -11.6%
growth inhibition [6]: 2.65%

O=c1[nH]c(=O)n(C2CC3OCC3O2)cc1F (configuration not stated)
growth inhibition [1]: -14.2%
growth inhibition [2]: 35.7%
growth inhibition [3]: -9.05%
growth inhibition [4]: 20.1%
growth inhibition [5]: -13.5%
growth inhibition [6]: 11.2%

O=C1C2C3CCC(O3)C2C(=O)N1c1ccccn1 (configuration not stated)
growth inhibition [1]: -26.3%
growth inhibition [2]: -11.6%
growth inhibition [3]: -4.85%
growth inhibition [4]: -25.1%
growth inhibition [5]: 2.25%
growth inhibition [6]: 0.2%

CC(C)(CC(=O)Nc1ccccc1)C(=O)O
growth inhibition [1]: -11.8%
growth inhibition [2]: -7.05%
growth inhibition [3]: -19.4%
growth inhibition [4]: -12.1%
growth inhibition [5]: -56.9%
growth inhibition [6]: -0.4%

COc1cc(NCCNCC(C)(C)C)c2ncccc2c1
growth inhibition [1]: 11.7%
growth inhibition [2]: 18.7%
growth inhibition [3]: 22.1%
growth inhibition [4]: 11.8%
growth inhibition [5]: 33.5%
growth inhibition [6]: 0.5%

CC(=O)Nc1cc2cc(Br)ccc2oc1=O
growth inhibition [1]: 28.9%
growth inhibition [2]: 33.4%
growth inhibition [3]: 18.9%
growth inhibition [4]: 40%
growth inhibition [5]: 50.1%
growth inhibition [6]: 36.3%

O=C(O)CCc1ccsc1
growth inhibition [1]: -17.6%
growth inhibition [2]: 4.55%
growth inhibition [3]: -21.9%
growth inhibition [4]: -28.4%
growth inhibition [5]: -10.5%
growth inhibition [6]: 4.45%

N/C=N/OC(=O)c1ccccc1
growth inhibition [1]: 11.5%
growth inhibition [2]: 14.4%
growth inhibition [3]: 11.8%
growth inhibition [4]: 4.7%
growth inhibition [5]: 0.5%
growth inhibition [6]: 8.25%

CC(=O)O[C@H]1C[C@H]2CC[C@@]1(C)C2(C)C
growth inhibition [1]: 0.85%
growth inhibition [2]: -4.45%
growth inhibition [3]: -5.55%
growth inhibition [4]: -24.8%
growth inhibition [5]: -1.1%
growth inhibition [6]: 7.95%

CC(C)N(CCC#N)C(=S)Nc1cccc2ccccc12
growth inhibition [1]: 17.1%
growth inhibition [2]: 10.1%
growth inhibition [3]: 19.6%
growth inhibition [4]: 14.9%
growth inhibition [5]: 12.2%
growth inhibition [6]: -8.2%

CCCCCCCCCCCCC(O)C(=O)O (configuration not stated)
growth inhibition [1]: 12.3%
growth inhibition [2]: -17.9%
growth inhibition [3]: 10.2%
growth inhibition [4]: 12.8%
growth inhibition [5]: 35.7%
growth inhibition [6]: -39.7%

COCC(=O)C(C(C)=O)C(c1ccncc1)C(C(C)=O)C(=O)COC (configuration not stated)
growth inhibition [1]: -7.75%
growth inhibition [2]: 14.9%
growth inhibition [3]: 6.85%
growth inhibition [4]: -10.2%
growth inhibition [5]: -1.6%
growth inhibition [6]: -20.4%
